This is a sample that favours compounds with a hit; in the whole collection about 1.2% have one here.
aGal spleen mod: inhibitors or activators of human alpha-galactosidase in spleen homogenate. human spleen homogenate, 4MU-alpha-Gal fluorescence, 40 min. Potency, µM (top dose mostly 80 µM), for the others: at the top dose activity change, negative = inhibition, hits mostly inhibitors. 0.008% of 240,000 active. AID 2107;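 further: potency means the concentration at half of the fitted maximal effect; 0% = enzyme with vehicle and -100% = no enzyme basal signal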
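Spleen homogenate 1 ug + cpd (titration) + 4-MU-alpha-D-galactopyranoside 1 mM; 37C 40 min; 50 mM citrate/phosphate pH 5.0, 0.01% Tween-20; stop pH 10; fluorescence 365/440; AC50 via Hill.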
HTT ATP protect: Huntington cell model cytoprotection by ATP luminescence; 0.14% of 230,000 active; AID 1471; PC12 HTT-Q103 induced, cytoprotection, ATP luminescence, 40 h; Potency, µM (highest dose often 56.4 µM), inactives show cytoprotection (ATP increase), actives largely listed as activators; further: potency means the concentration at half of the fitted maximal effect; % of control where 0% means no effect; nearly all actives have a fitted effect of over 45% in size
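PC12 cells with ecdysone-inducible HTT exon 1 Q103-GFP, induced with 100 nM tebufenozide and co-treated with library compounds in a dose series (1536-well, 1500 cells/well). Cytoprotection read as ATP content by ATPlite luminescence.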
PKM2 activator: activators of human pyruvate kinase M2; Potency, µM (titrated, usually from 57.5 µM), for the others: at the highest dose activation, actives largely listed as activators; 0.34% of 260,000 active; purified PKM2, Kinase-Glo ATP luminescence, activation; response scale: 0% is enzyme alone, no compound; further: potency means the concentration at half of the fitted maximal effect; on the % scale 0 is the no-effect control and ±100 the full control effect; nearly all actives have a fitted effect of over 55% in size
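Purified hPK-M2 (>95%) run at intermediate activity with 0.1 mM ADP and 0.5 mM PEP in 50 mM imidazole pH 7.2, KCl, MgCl2; 1 h room temperature. ATP formed read by Kinase-Glo luminescence; normalized to uninhibited and no-enzyme controls.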
HTT aggregate: mutant huntingtin aggregation inhibition; PC12 HttQ103-GFP aggregates, Acumen cytometry, 40 h; 1.1% of 220,000 active; Potency, µM (titrated, usually from 46.1 µM), for the others: at the top dose activity change, negative = inhibition, most hits filed as inhibitors; AID 1688; further: potency means the concentration at half of the fitted maximal effect; on the % scale 0 is the no-effect control and ±100 the full control effect; nearly all actives have a fitted effect of over 60% in size
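Compounds (qHTS titration) were added to PC12 cells expressing an ecdysone-driven HTT exon 1 Q103–GFP fusion after induction with 100 nM tebufenozide. Aggregate formation was measured as GFP objects in cell lysates.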
GLA inh pH 4.5: alpha-galactosidase A (human) inhibition, pH 4.5 | purified enzyme, 4-MU-alpha-Gal fluorescence, pH 4.5 | AID 1467 | activity change, negative = inhibition, % at 105 µM | P06280 | 230,000 tested, under 10 active;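 further: 0% = full activity with enzyme and -100% = basal without enzyme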
Target sequence (P06280 whole entry, looked up): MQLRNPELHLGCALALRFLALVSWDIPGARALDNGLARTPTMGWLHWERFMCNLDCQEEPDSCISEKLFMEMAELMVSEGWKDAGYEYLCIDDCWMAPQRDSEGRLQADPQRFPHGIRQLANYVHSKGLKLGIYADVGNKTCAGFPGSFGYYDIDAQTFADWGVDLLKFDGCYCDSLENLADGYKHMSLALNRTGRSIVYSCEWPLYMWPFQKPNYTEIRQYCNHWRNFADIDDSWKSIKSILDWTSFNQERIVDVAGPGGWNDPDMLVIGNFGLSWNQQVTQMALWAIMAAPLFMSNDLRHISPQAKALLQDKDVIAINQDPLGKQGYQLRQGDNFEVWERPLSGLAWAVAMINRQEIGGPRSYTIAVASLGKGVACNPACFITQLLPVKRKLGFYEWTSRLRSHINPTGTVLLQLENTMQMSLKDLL
An asterisk follows results filed as active; ? = inconclusive; . = no result given; ! = not confirmed by another sample; [ ] = remark or other dose. The call rests on the fitted dose curve; in most records, active means well fitted curve in the direction sought with a large enough effect; inconclusive means small, poorly fitted or top-dose-only effect, or another doubt; inactive means no such curve, though single readings can be large; an effect the other way counts as inactive or inconclusive.

SMILES	aGal spleen mod	HTT ATP protect	PKM2 activator	HTT aggregate	GLA inh pH 4.5
O=C(c1ccco1)N1CCC2(CCCN(Cc3ccccc3)C2)CC1	-8%	14%	.	.	.
CCOC(=O)c1ccc(NC(=O)COc2cc3oc(=O)c(CC(C)O)c(C)c3cc2Cl)cc1 (configuration not stated)	2%	4%[10 µM]	-2%	7%[9.22 µM]	12
O=C(Nc1nc(NC(=O)c2ccco2)n(-c2ccccc2)n1)c1ccccc1	-4%	4µM*	1%	?	-6
CS(=O)(=O)Nc1cccc(-c2cc(Nc3ccccc3)ncn2)c1	2%	-50%	.	.	.
CC(C)(C)NC(=S)NNC(=O)c1cccc(Br)c1	2%	-141%	6%	11µM*	-9
CCN(Cc1ccccc1)C(=O)c1oc2ccc(C)cc2c1C	.	.	-1%[11.5 µM]	.	.
O=C(c1ccc(S(=O)(=O)c2cccc(Cl)c2)c([N+](=O)[O-])c1)N1CCN(c2ccccn2)CC1	1%	-205%	9%	11µM*	-3
COC(=O)[C@@]1(Cc2ccc(OC)cc2)[C@H]2c3cc(C(=O)N4CCCC4)n(Cc4ccc(Cl)c(C(F)(F)F)c4)c3C[C@H]2CN1C(=O)c1ccccc1	10%	10µM*	-8%	.	-5
CCc1ccc(C(O)(c2ccccc2OC)C(CN2CCOCC2)c2ccccc2)cc1 (configuration not stated)	1%	-104%	-8%	11µM*	-23
O=C(OCCOc1cccc(Cl)c1)c1ccc2ncsc2c1	.	.	16µM*	.	.
O=C(O)CN(c1ccc(F)cc1)S(=O)(=O)c1ccc2c(c1)OCCO2	-1%	3.2µM*	-3%	.	2
O=C1C=CC(=Nc2cccc3c(N=C4C=CC(=O)O4)cccc23)O1	.	4%[10 µM]	.	.	.
CN(C)S(=O)(=O)c1ccc(NC(=O)c2ccc(Br)o2)cc1	-6%	-6%[10 µM]	2%	-3%	-8
Brc1cc2c(cc1Br)OCCOCCOCCOCCO2	-10%	-35%	3%	-7%	2
CNC(=O)c1cc2c(ccc3ccccc32)o1	-3%	-49%	-13%	-1%	2
CS(=O)(=O)Nc1ccc(C2=NN(C(=O)c3ccco3)C(c3ccccc3)C2)cc1 (configuration not stated)	2%	2%[10 µM]	14µM*	3%	0
C=C[C@@](C)(O)CC[C@H]1[C@]2(C)CCCC(C)(C)[C@H]2CC[C@]1(C)O	.	5%	.	.	.
CCC(C)(C)n1nnnc1C(c1cc2cc(C)cc(C)c2[nH]c1=O)N1CCN(C(=O)c2ccco2)CC1 (configuration not stated)	3%	-9%	14µM*	-2%	1
O=C1C[C@@H](O)[C@@H](O)[C@H]2[C@@H]3C(=O)N(C4CCCCC4)C(=O)[C@@H]3CC[C@H]12	-7%[17.5 µM]	-38%[10 µM]	.	.	.
Fc1ccc(/C=N/N2CCOCC2)c(F)c1	2%	0.71µM*	0%	-6%	-30
CN(C)CCOC(c1ccccc1)c1ccccc1	-5%	-51%	-6%	?	-4
CN(C)c1ccc(-c2ccc(C3C4C=CCCC4(C)C(=O)N3Cc3ccccc3)c(F)c2)cc1 (configuration not stated)	-1%	.	.	.	.
COc1ccccc1N1CCN(C(=O)c2ccc(NS(=O)(=O)c3ccc(C)cc3)cc2)CC1	8%	-11%	8.9µM*	?	-1
Clc1ccc(CSc2nnc(-c3ccncc3)o2)cc1	8%	-1%	1%	10µM*	3
COc1cccc(N(C)C(=S)Oc2ccc3c(c2)CCCC3)n1	.	-88%	.	-13%	.
Cc1ccc(N2CN=c3s/c(=C\c4cccnc4)c(=O)n3C2)cc1	19%	-7%	-4%	10µM*	-2
CN(C)CCOC(c1ccccc1)c1ccccc1 (tested in a mixture with another compound)	-29%	3.2µM*!	-1%	8%	1
O=S1(=O)C2CC3C=CC2(CN1Cc1cccc(F)c1)O3 (configuration not stated)	10%	.	.	.	.
Cc1ccc(NC(=S)NCCc2c[nH]c3ccccc23)cc1	4%	-5%	1%	0%	-2

High-throughput results as filed in PubChem BioAssay.
